Screens: PubChem, National Center for Advancing Translational Sciences (NCATS)
Compounds with a hit are over-represented: about 2.4% of the library has one in this group of screens.
Pol kappa inh: qHTS for Inhibitors of Polymerase Kappa. DNA polymerase kappa (Homo sapiens), Q9UBT6. purified Pol kappa, fluorescent DNA synthesis assay, 10 min. Potency, µM (top dose mostly 107 µM), for inactives: at the top dose activity, negative = inhibition, most hits filed as inhibitors. actives 0.53% (n = 400,000). AID 588579, 2011; also: % is scaled to controls: 0 for no effect and ±100 for the full control effect
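Fluorescent qHTS in 1536-well format: enzyme (10 nM) and compound sat 15 min at room temperature before 50 nM substrate (final) was added. Signal taken at 0 and 10 min; no-enzyme buffer wells were negative controls.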
POLH inh: qHTS for Inhibitors of Polymerase Eta | recombinant Pol eta, fluorescent DNA replication assay | Potency, µM (titrated, usually from 114 µM), inactives show at the top dose activity change, negative = inhibition, hits mostly inhibitors | actives 1.2% (n = 390,000) | DNA polymerase eta (Homo sapiens), Q9Y253 | AID 588591, 2011; also: % is scaled to controls: 0 for no effect and ±100 for the full control effect
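Pol eta (10 nM) was preincubated with compounds for 15 min at room temperature, after which fluorescent replication substrate (50 nM final) was added to start the reaction. Fluorescence was read kinetically at 0 and 10 min.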
WRN inhibitor: qHTS for Inhibitors of WRN Helicase; Bifunctional 3'-5' exonuclease/ATP-dependent helicase WRN (Homo sapiens), Q14191; WRN helicase unwinding, fluorescent forked duplex, kinetic; Potency, µM (doses to about 114 µM), for the others: at the highest dose activity change, negative = inhibition, hits mostly inhibitors; actives 0.46% (n = 360,000); also: % is scaled to controls: 0 for no effect and ±100 for the full control effect; nearly all actives have a fitted effect of over 55% in size
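Kinetic red-fluorescence monitoring (525/598 nm) tracks WRN helicase activity after 100 nM fluorophore-quencher forked duplex and 2 mM ATP are added to 20 nM enzyme pretreated 15 min at room temperature with compound.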
POLB inh: qHTS Assay for Inhibitors of DNA Polymerase Beta | Pol beta primer extension/strand displacement, fluorescence kinetic | AID 485314, 2010 | actives 1.3% (n = 340,000) | Potency, µM (titrated, usually from 114 µM), without a hit: top-dose activity change, negative = inhibition, actives largely listed as inhibitors; also: % is scaled to controls: 0 for no effect and ±100 for the full control effect
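Pol beta (10 nM) was preincubated with compound for 15 min at room temperature. The reaction was then started with 50 nM substrate and read immediately and after a further 10 min at room temperature.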
FEN1 inhibitor: qHTS Assay for the Inhibitors of Human Flap endonuclease 1 (FEN1); P39748; Recombinant FEN1 flap cleavage, fluorescence, 15 min; Potency, µM (doses to about 114 µM), for inactives: top-dose activity change, negative = inhibition, actives largely listed as inhibitors; actives 0.35% (n = 390,000); AID 588795, 2011; also: % is scaled to controls: 0 for no effect and ±100 for the full control effect; nearly all actives have a fitted effect of over 65% in size
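FEN1 at 10 nM preincubated with compounds 15 min at room temperature, then flap DNA substrate added at 50 nM final. Signal read at 0 and 15 min; concentration-response fitted with four-parameter Hill equation.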
Pol iota inh: qHTS for Inhibitors of Polymerase Iota | Potency, µM (doses to about 115 µM), for inactives: at the highest dose activity, negative = inhibition, usual class: inhibitors | Pol iota fluorescent replication assay, 10 min | actives 1% (n = 390,000)
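Pol iota at 10 nM preincubated 15 min with compounds at room temperature; reaction started with fluorescent substrate, 50 nM final. Fluorescence read kinetically at 0 and 10 min; buffer-only wells as negative control.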
PGK validate: qHTS for inhibitors of Phosphogylcerate Kinase: Hit Validation Screen; shares compounds with Pol kappa inh; TbPGK coupled GAPDH assay, Kinase-Glo luminescence; Potency, µM (titrated, usually from 57.5 µM), without a hit: top-dose activity change, negative = inhibition, most hits filed as inhibitors; actives 79% (n = 500); also: % is scaled to controls: 0 for no effect and ±100 for the full control effect; nearly all actives have a fitted effect of over 65% in size
Target sequence (P07378 whole entry, looked up): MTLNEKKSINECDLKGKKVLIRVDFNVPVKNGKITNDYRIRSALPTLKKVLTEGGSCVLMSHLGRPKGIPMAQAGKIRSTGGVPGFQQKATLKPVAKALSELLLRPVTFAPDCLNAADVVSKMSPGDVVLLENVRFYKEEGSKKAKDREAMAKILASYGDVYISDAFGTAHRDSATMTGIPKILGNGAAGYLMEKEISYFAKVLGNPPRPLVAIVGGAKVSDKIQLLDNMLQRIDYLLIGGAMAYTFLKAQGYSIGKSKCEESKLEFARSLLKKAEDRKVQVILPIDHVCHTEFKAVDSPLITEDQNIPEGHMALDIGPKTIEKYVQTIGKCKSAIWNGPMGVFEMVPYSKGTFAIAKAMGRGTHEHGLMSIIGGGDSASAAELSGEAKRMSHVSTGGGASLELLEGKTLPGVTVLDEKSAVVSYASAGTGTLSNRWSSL
POLI cherry-pick: qHTS for Inhibitors of Polymerase Iota: Confirmatory Assay for Cherry-picked Compounds. Potency, µM, usual class: inhibitors. actives 77% (n = 1,500). Pol iota primer extension, TAMRA/BHQ fluorescence. shares compounds with Pol kappa inh
* hit, by the source's call; ? = inconclusive; · = not tested or not shown; [ ] = remark or other dose. Calls follow the shape of the dose curve; as a rule, active = well fitted curve in the direction sought with a large enough effect; inconclusive = small, poorly fitted or top-dose-only effect, or another doubt; inactive = no such curve, though single readings can be large; an effect the other way counts as inactive or inconclusive. Potency is read from the fitted curve at half-maximal effect.

SMILES | Pol kappa inh | POLH inh | WRN inhibitor | POLB inh | FEN1 inhibitor | Pol iota inh | PGK validate | others
Cc1ccc(/C=C2/Sc3ccccc3N(CC(=O)NCC3CCCO3)C2=O)cc1 (centres undefined) | -15% | -16% | -3% | -3% | -13% | -1% | ·
CC(=O)c1cccc(NC(=O)C(C)OC(=O)c2ccc(S(C)(=O)=O)c([N+](=O)[O-])c2)c1 (centres undefined) | 7% | · | · | · | -22% | -1% | ·
COc1ccc2[nH]c3c(C)c4ccncc4c(C)c3c2c1 | 50µM* | ? | ? | 1.3µM* | 2.8µM* | 3.5µM* | · | POLI cherry-pick=7.5*
O=C(CSc1nn(-c2ccccc2)c(=S)s1)Nc1ncccn1 | -5% | 4% | -9% | 1% | -8% | 27% | ·
CNc1c(NC(=O)c2cc(OC)cc(OC)c2)c(=O)oc2ccccc12 | 20% | -17% | · | 8% | -3% | 9% | ·
COc1ccc(NC(=O)c2cc3nc(-c4ccc(C)c(C)c4)cc(C(F)(F)F)n3n2)cc1 | -36% | 1% | · | 25% | -14% | ? | ·
CCCCC[C@H](O)/C=C/[C@@H]1[C@@H](C/C=C\CCCC(=O)OC)[C@@H](O)C[C@H]1O | -10% | ? | 12% | 24% | ? | 1.3µM* | 4%
CCn1c(=NC(=O)c2ccc(S(=O)(=O)N3CCCC3)cc2)sc2cc(Br)ccc21 | -6% | -4% | · | 34% | -11% | -13% | ·
CCN(CCC(=O)O)c1ccccc1 | 10% | 1% | 7% | 6% | -9% | -4% | ·
CCOc1ccc(CCNC(=O)CCc2c(C)nc3c(c(C)nn3-c3ccccc3)c2C)cc1OCC | -2% | -10% | · | 8% | 0% | 8% | ·
Cc1cc(C)c2c(n1)sc1c(O)cc(=O)[nH]c12 | 79µM* | 79µM* | ? | ? | ? | ? | · | POLI cherry-pick=47*
CCN1/C(=C/C(C)=C/c2sc3ccccc3[n+]2CC)Sc2ccccc21 | ? | 40µM* | 18µM* | 35µM* | 7.1µM* | 32µM* | ?
COc1ccc(NC(=O)c2ccco2)cc1NC(=O)COc1ccc(C)cc1C | 2% | ? | · | ? | -4% | -7% | ·
C[C@H](CC[C@@H]1OC1(C)C)C1CC[C@H]2[C@@H]3CC=C4C[C@@H](O)CC[C@]4(C)[C@H]3CC[C@]12C (some centres undefined) | 6%[19.4 µM] | · | · | · | · | · | ·
Cc1cccc(Cn2cnc3c(oc4ccccc43)c2=O)c1 | -14% | -18% | · | -26% | 2% | 24% | ·
Cc1ccc(S(=O)(=O)N2CCN(c3nc(N(C)c4cc(Cl)ccc4O)nc4ccccc34)CC2)cc1 | -16% | · | · | · | -15% | 19% | ·
COc1cc2nc(N3CCCCC3)nc(NC3CCN(C)CC3)c2cc1OC | -4% | · | · | · | ? | -3% | ·
CCCCNS(=O)(=O)c1ccc2nc(NC(=O)c3cccnc3)sc2c1 | -7%[60.1 µM] | 50µM* | · | -18% | -10% | 14% | ?
COc1c(N2CCN[C@H](C)C2)c(F)cc2c(=O)c(C(=O)O)cn(C3CC3)c12 | -6% | -3% | 0% | ? | -27% | -21% | ·
CCc1ccc(NC(=O)CSC2=Nc3ccccc3C3=NC(CCC(=O)NCc4ccco4)C(=O)N23)cc1 (centres undefined) | -4%[60.1 µM] | -21% | · | -9% | 1% | 23% | ·
CCc1nc2ccc(C(=O)NCc3ccc(OC)c(OC)c3)cc2nc1CC | 1%[60.1 µM] | -22% | · | -27% | 0% | 8% | ·
COc1ccc(CC2=C(O)c3ccccc3C(=O)C2=O)cc1 | -1% | -18% | 7% | 23% | -6% | ? | ·
O=c1[nH]c(=O)n([C@H]2C[C@@H](O)[C@@H](CO)O2)cc1F | -2% | · | · | · | 7% | 0% | ·
O=C(COC(=O)c1ccccc1[N+](=O)[O-])c1ccc2c(c1)OCO2 | -10% | ? | -26% | · | -6% | 41% | 9.2µM*
COc1c(N2CCN(C(=S)NCc3ccccc3)C(C)C2)c(F)cc2c(=O)c(C(=O)O)cn(C3CC3)c12 (centres undefined) | ? | 32µM* | ? | 28µM* | ? | 16µM* | · | POLI cherry-pick=53*
CCc1ccc(C(=O)c2cn(CC(=O)Nc3ccc4c(c3)OCO4)c3cc(OC)c(OC)cc3c2=O)cc1 | 5% | 79µM* | · | 6.3µM* | -1% | 52% | · | POLI cherry-pick=42*
C=C(C)C(=O)Nc1ccc(OC(F)(F)C(F)F)c(NC(=O)C(=C)C)c1 | ? | 18µM* | ? | 32µM* | -1% | 4% | 6.5µM*
CCCCCC(=O)Nc1cc(S(=O)(=O)O)cc2cc(S(=O)(=O)O)cc(O)c12 | 1.4µM* | -99% | 6.3µM* | · | 10µM* | 1µM* | 0.23µM*
C/C(=N\Nc1ccc(Cl)c(C(=O)O)c1)c1cc2ccccc2o1 | -3% | -20% | -21% | 16% | 3% | 99% | ·
O=CC(O)C1OC(=O)C(O)C1O (centres undefined) | 50µM* | 7.9µM* | -30% | · | -8% | 45µM* | 3.3µM*
